According to publication PMC5700166:

What was measured:
Test in all cases: protein-binding microarray (PBM); PBM: ~300 nM protein, 6 mM HEPES pH 7.8, 80 mM KCl, 0.5 mM EDTA, 0.5 mM EGTA, 6% glycerol, 35 ng/ul poly-dIdC, 1% milk, 1 h, room temperature; Ap Aiptasia and Nv Nematostella (sea anemones) / Co Capsaspora / Aq Amphimedon (sponge) / Dm Drosophila / Hu human; RHD is the Rel homology domain; high values mean tight binding
Details in all cases: dsDNA, one strand shown
[1] = molecular target: T1, GST-Ap-NF-kB RHD (Exaiptasia pallida (Aiptasia), UniProt A0A913YAJ5 2-422)
T1 sequence: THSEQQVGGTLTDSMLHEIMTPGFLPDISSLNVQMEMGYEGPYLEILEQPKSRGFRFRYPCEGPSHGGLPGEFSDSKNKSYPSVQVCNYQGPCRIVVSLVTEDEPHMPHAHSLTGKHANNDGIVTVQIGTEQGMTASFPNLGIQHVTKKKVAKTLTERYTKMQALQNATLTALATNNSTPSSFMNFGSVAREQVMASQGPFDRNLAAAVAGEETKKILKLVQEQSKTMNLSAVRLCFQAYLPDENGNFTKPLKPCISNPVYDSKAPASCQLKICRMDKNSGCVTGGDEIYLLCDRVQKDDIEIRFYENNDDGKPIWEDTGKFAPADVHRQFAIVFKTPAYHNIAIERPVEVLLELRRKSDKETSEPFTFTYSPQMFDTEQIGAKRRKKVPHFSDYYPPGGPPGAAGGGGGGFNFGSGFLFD

[2] = molecular target: T2, GST-Nv-NF-kB (Cys allele) (Nematostella vectensis, UniProt E5G601 2-411)
T2 sequence: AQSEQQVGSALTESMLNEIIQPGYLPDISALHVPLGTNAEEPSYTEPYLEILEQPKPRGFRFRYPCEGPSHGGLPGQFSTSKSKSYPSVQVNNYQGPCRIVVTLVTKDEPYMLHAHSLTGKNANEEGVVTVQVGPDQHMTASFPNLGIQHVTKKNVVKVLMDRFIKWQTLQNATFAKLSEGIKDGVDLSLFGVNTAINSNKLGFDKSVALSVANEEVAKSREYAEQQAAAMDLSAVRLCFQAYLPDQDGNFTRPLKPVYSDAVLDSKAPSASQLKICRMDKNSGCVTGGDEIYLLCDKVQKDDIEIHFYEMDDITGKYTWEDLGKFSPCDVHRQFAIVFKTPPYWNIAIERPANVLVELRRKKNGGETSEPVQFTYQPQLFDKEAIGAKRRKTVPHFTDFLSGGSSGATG

[3] = molecular target: T3, GST-Co-NF-kB (Capsaspora owczarzaki, UniProt F1ARL5 200-546)
T3 sequence: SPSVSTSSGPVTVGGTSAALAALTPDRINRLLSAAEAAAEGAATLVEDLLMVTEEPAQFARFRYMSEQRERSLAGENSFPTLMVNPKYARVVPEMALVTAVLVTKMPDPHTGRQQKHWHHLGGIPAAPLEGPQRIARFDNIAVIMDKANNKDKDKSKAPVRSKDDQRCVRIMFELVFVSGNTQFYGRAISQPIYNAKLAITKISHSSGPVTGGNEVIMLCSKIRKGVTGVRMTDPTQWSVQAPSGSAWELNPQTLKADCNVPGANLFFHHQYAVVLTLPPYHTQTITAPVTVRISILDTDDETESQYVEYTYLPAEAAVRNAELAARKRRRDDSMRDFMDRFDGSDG

[4] = molecular target: T4, GST-Dm-Relish (Drosophila melanogaster, UniProt Q94527 99-473)
T4 sequence: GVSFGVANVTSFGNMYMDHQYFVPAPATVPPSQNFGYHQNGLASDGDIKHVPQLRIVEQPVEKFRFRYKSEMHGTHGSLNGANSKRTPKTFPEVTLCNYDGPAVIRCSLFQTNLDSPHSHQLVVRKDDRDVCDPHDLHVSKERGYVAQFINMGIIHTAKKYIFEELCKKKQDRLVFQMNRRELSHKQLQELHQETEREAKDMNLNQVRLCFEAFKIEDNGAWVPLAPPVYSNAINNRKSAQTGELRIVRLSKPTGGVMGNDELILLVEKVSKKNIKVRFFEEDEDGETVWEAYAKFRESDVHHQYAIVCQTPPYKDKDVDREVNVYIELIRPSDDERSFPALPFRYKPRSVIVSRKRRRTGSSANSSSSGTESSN

[5] = molecular target: T5, GST-Aq-NF-kB (Amphimedon queenslandica, UniProt A9Y5G7 2-389)
T5 sequence: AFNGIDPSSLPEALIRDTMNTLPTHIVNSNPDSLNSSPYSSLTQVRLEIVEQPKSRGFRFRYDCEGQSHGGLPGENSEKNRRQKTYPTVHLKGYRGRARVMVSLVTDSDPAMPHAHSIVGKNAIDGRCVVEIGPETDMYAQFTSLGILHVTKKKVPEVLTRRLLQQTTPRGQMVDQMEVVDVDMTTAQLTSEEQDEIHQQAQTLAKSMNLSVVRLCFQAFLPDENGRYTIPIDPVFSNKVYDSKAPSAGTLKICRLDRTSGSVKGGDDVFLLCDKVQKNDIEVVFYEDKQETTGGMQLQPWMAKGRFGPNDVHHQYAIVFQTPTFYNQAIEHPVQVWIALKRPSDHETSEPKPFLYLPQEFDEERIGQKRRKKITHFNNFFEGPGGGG

| Sequence | binding signal [1] [z-score] | binding signal [2] [z-score] | binding signal [3] [z-score] | binding signal [4] [z-score] | binding signal [5] [z-score] |
| --- | --- | --- | --- | --- | --- |
| CCGATTAACATCAGGCTATCCCCTGATGTTAATCGGGTCTTGATTCGCTTGACGCTGCTG | 4.44 | 3.67 | 2.18 | 3.3 | 4.81 |
| CCGATTAACATCAATCCCCCCCGTGATGTTAATCGGGTCTTGATTCGCTTGACGCTGCTG | 6.49 | 4.68 | 7.66 | 6.77 | 5.33 |
| CCGATTAACATCACGGGGGGTAATGATGTTAATCGGGTCTTGATTCGCTTGACGCTGCTG | 4.02 | 2.73 | 6.28 | 3.64 | 3.77 |
| CCGATTAACATCAATCGTCCCCCTGATGTTAATCGGGTCTTGATTCGCTTGACGCTGCTG | 5.15 | 4.15 | 6.83 | 2.93 | 4.81 |
| CCGATTAACATCAGGGAATATAATGATGTTAATCGGGTCTTGATTCGCTTGACGCTGCTG | 3.2 | 3.59 | 3.13 | 1.66 | 3.14 |
| CCGATTAACATCAACGTATTCCCTGATGTTAATCGGGTCTTGATTCGCTTGACGCTGCTG | 3.17 | 2.78 | 2.86 | 1.41 | 1.85 |
| CCGATTAACATCAGGGGGTAGGATGATGTTAATCGGGTCTTGATTCGCTTGACGCTGCTG | 4.15 | 2.75 | 3.64 | 1.35 | 2.89 |
| CCGATTAACATCAAAATTCCCGGTGATGTTAATCGGGTCTTGATTCGCTTGACGCTGCTG | 4.57 | 5.96 | 5.57 | 6.54 | 5.5 |
| CCGATTAACATCACTTCCCCCCATGATGTTAATCGGGTCTTGATTCGCTTGACGCTGCTG | 4.7 | 4.18 | 8.31 | 3.34 | 3.86 |
| CCGATTAACATCAATATACCCCCTGATGTTAATCGGGTCTTGATTCGCTTGACGCTGCTG | 6.61 | 4.24 | 6.57 | 3.69 | 4.03 |
| CCGATTAACATCACCCGGGAAAATGATGTTAATCGGGTCTTGATTCGCTTGACGCTGCTG | 2.61 | 3.28 | 5.18 | 1.52 | 2.6 |
| CCGATTAACATCAGGGAAATTCATGATGTTAATCGGGTCTTGATTCGCTTGACGCTGCTG | 4.54 | 6.28 | 4.15 | 2.26 | 5.94 |
| CCGATTAACATCAGGGGGTTAGATGATGTTAATCGGGTCTTGATTCGCTTGACGCTGCTG | 3.78 | 2.99 | 1.94 | 4.34 | 3.58 |
| CCGATTAACATCAGGGAATCCACTGATGTTAATCGGGTCTTGATTCGCTTGACGCTGCTG | 3.05 | 3.31 | 2.25 | 7.85 | 5.29 |
| CCGATTAACATCAGGGGTTACACTGATGTTAATCGGGTCTTGATTCGCTTGACGCTGCTG | 2.67 | 1.04 | 2.66 | 2 | 2.36 |
| CCGATTAACATCACGTGTTTCCCTGATGTTAATCGGGTCTTGATTCGCTTGACGCTGCTG | 2.62 | 2.76 | 3 | 3.51 | 3.35 |
| CCGATTAACATCAGAACTTTCCCTGATGTTAATCGGGTCTTGATTCGCTTGACGCTGCTG | 4.2 | 6.87 | 3.78 | 2.67 | 7.19 |
| CCGATTAACATCATCAGGGGGGATGATGTTAATCGGGTCTTGATTCGCTTGACGCTGCTG | 4.58 | 4.51 | 6.21 | 4.27 | 5.18 |
| CCGATTAACATCAGGGGCAACCCTGATGTTAATCGGGTCTTGATTCGCTTGACGCTGCTG | 2.71 | 2.89 | 2.31 | 3.06 | 5.52 |
| CCGATTAACATCATTCGGGAAAATGATGTTAATCGGGTCTTGATTCGCTTGACGCTGCTG | 1.48 | 3.97 | 3.01 | 1.3 | 2.01 |
| CCGATTAACATCAGGGGGTGTACTGATGTTAATCGGGTCTTGATTCGCTTGACGCTGCTG | 3.65 | 3.29 | 2.61 | 8.3 | 4.78 |
| CCGATTAACATCACGGGAAACCCTGATGTTAATCGGGTCTTGATTCGCTTGACGCTGCTG | 4.31 | 4.16 | 3.68 | 7.56 | 5.65 |
| CCGATTAACATCATGCGGGAAAATGATGTTAATCGGGTCTTGATTCGCTTGACGCTGCTG | 2.22 | 3.71 | 4.47 | 1.22 | 2.76 |
| CCGATTAACATCACGGAGTTCCCTGATGTTAATCGGGTCTTGATTCGCTTGACGCTGCTG | 2.6 | 1.63 | 1.53 | 5 | 4.63 |
| CCGATTAACATCAAGTACCCCCCTGATGTTAATCGGGTCTTGATTCGCTTGACGCTGCTG | 5.57 | 3.68 | 4.81 | 4.13 | 3.99 |
| CCGATTAACATCAAGAATTCCCATGATGTTAATCGGGTCTTGATTCGCTTGACGCTGCTG | 4.1 | 5.41 | 3.48 | 4.5 | 4.33 |
| CCGATTAACATCAGGGGGGTACATGATGTTAATCGGGTCTTGATTCGCTTGACGCTGCTG | 5.31 | 2.52 | 5.22 | 4.13 | 3.31 |
